PAFAH2 FP inh: inhibitors of human PAFAH2; Q99487; recombinant PAFAH2, FP-rhodamine activity probe, fluorescence polarization; inhibition, % at 3.39 µM; actives 0.99% (n = 340,000);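 active means inhibition above the mean over all tested compounds plus 3 SD, cut at about 30% in these data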;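 further: inhibitors block probe labeling of enzyme so polarization drops; 0% = enzyme with DMSO and 100% = wells lacking PAFAH2 protein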
pPAFAH inh: inhibitors of human plasma PAF acetylhydrolase (pPAFAH); Q13093; recombinant pPAFAH, FP-rhodamine probe fluorescence polarization; inhibition, % at 3.39 µM; actives 1.5% (n = 330,000); AID 463082;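 active means inhibition above the mean inhibition across the screen plus 3 SD, cut at about 25% in these data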;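 further: inhibitors block binding of the rhodamine activity-based probe so polarization drops; 0% = enzyme with DMSO and 100% = wells lacking pPAFAH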
PKA-R1A act: activators of PKA-R1A complex. PKA-R1A dissociation, Cy5-IP20 fluorescence polarization; scaled: DMSO 0%, 113 µM cGMP 100%. P00514+P68181. activation, % at 11.4 µM. actives 0.083% (n = 340,000);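 active means percent activation above the mean of all tested compounds plus 3 SD, cut at about 19% in these data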;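 further: higher means more PKAc released from R1A so a rise in polarization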
PAFAH1B2 inh: inhibitors of human PAFAH1B2; P68402; recombinant PAFAH1B2, FP-rhodamine activity probe, fluorescence polarization; inhibition, % at 3.39 µM; actives 1.2% (n = 340,000); AID 492953;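 active means inhibition above the mean of all tested compounds plus 3 SD, cut at about 24% in these data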;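 further: 0% = enzyme with DMSO and 100% = wells lacking PAFAH1B2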
Target sequence (P68402 whole entry, looked up): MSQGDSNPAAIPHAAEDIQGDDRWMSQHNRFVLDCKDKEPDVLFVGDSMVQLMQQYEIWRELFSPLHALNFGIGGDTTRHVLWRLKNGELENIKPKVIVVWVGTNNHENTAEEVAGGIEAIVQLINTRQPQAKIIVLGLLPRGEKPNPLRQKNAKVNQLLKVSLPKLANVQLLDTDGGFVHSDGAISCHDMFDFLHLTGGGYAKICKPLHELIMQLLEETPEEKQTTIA
PAFAH1B3 inh: inhibitors of human PAFAH1B3. recombinant PAFAH1B3, FP-rhodamine probe, fluorescence polarization. inhibition, % at 3.39 µM. actives 0.28% (n = 340,000). AID 492972;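 active means inhibition above the screen-wide average of all tested compounds plus 3 SD, cut at about 25% in these data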;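 further: 0% = enzyme with DMSO only and 100% = wells lacking PAFAH1B3 protein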
Target sequence (Q15102 whole entry, looked up): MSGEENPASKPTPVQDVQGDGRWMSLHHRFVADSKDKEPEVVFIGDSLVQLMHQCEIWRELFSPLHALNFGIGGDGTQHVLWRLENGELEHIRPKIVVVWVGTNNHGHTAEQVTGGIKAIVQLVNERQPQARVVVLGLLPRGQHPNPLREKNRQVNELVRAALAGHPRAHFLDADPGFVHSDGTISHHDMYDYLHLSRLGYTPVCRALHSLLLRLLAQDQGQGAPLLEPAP
PKA-R2B activ: activators of human PKA-R2B complex; actives 0.079% (n = 340,000); activation, % at 11.4 µM; PKA-R2B holoenzyme dissociation, Cy5-IP20 fluorescence polarization; R2B truncated from residue 108, S112A mutant; 0% DMSO only, 100% 113 µM cGMP; P22694+P31323;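 active means activation above a cutoff set at the mean over all compounds plus 3 SD, cut at about 18% in these data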;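 further: higher means more holoenzyme dissociation and a rise in polarization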
PAFAH2 FP conf: confirmation of human PAFAH2 inhibitors; shares compounds with PAFAH2 FP inh; recombinant PAFAH2, FP-rhodamine activity probe, fluorescence polarization; inhibition, % at 3.39 µM; actives 65% (n = 2,300);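 active means mean inhibition over three repeats above a set limit taken from the earlier primary screen, cut at about 30% in these data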;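 further: inhibitor blocks binding of rhodamine activity probe so polarization falls; 0% = enzyme with DMSO and 100% = wells lacking PAFAH2 protein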
* hit, by the source's call; · = not tested or not shown. In the library only some 2.6% were active in any assay of this set; here they are far more common.

SMILES	PAFAH2 FP inh	pPAFAH inh	PKA-R1A act	PAFAH1B2 inh	PAFAH1B3 inh	PKA-R2B activ	PAFAH2 FP conf
CC(CCc1ccccc1)NC(=O)COC(=O)c1cccs1 (configuration not stated)	60.4*	9.8	-10.8	5.2	3.3	4.9	44.1*
CCc1nc2ccc(C(=O)N3CCN(c4cccc(C)c4C)CC3)cc2nc1CC	5.9	-0.1	0.2	0.1	1.5	10.3	·
O=C(COC(=O)c1cc(S(=O)(=O)N2CCOCC2)ccc1O)Nc1cc(S(=O)(=O)N2CCCC2)ccc1Cl	77.1*	-2.4	5.2	7.7	8.2	-5.1	75.5*
Cc1onc(-c2ccccc2)c1-c1nc2ccccc2c(=O)o1	62.6*	-5.4	-6.1	4.9	-1.2	-16.6	59.8*
Cc1cc([N+](=O)[O-])nn1Cc1ccc(C(=O)N/N=C/c2ccc(F)cc2)cc1	2.6	1.7	4.2	1.1	7.6	-3.2	·
NC(=O)c1sc2nc3c(c(-c4ccco4)c2c1N)CCCC3	-2.9	18.1	3.1	5.6	3.1	-0.1	·
CNC(=O)c1ccc2cc(OC)c(OC)cc2c1	·	·	-5.5	·	·	-4.9	·
O=C(OCC(=O)N1CCCC1)c1ccc(NS(=O)(=O)c2cccs2)cc1O	-3.4	4.6	-10.0	1.4	6.2	2.1	·
O=C(COC(=O)c1ccc(Cl)c(S(=O)(=O)N2CCCC2)c1)NC1CCCC1	40.9*	20.0	-5.4	1.2	8.8	-8.5	29.2
CN(C)c1ccc(/C=C(\C#N)c2ccccc2)cc1	8.2	·	3.2	6.7	13.3	-2.9	·
CCOc1ccc(NC(=O)COC(=O)c2cc(C)oc2C)cc1	56.9*	0.1	-12.2	1.5	5.6	-3.9	52.7*
O=[N+]([O-])c1ccc(O)c(N=Cc2sc3ccccc3c2O)c1	32.9*	13.7	1.0	-4.6	3.1	-12.9	16.3
CN(C)S(=O)(=O)c1cccc(COC(=O)c2ccc3c(c2)OCO3)c1	31.0*	7.6	-4.6	2.9	3.4	-2.9	25.1
COc1ccccc1-n1c(=O)c(C#N)c(-c2ccc([N+](=O)[O-])cc2)c2cc(C(=O)c3cc(F)ccc3O)cnc21	-3.3	1.3	-9.0	2.4	-2.1	-4.0	·
COc1cc(/C=C/C(=O)OCC(=O)N2CC3(C)CC2CC(C)(C)C3)ccc1O (configuration not stated)	42.2*	5.5	-0.9	11.6	-6.3	0.1	19.9
N#CCC(=O)Nc1ccc(C(=O)OCC(=O)NC2CCCCCC2)cc1	83.1*	6.1	2.1	2.6	3.8	-13.5	84.0*
O=c1[nH][nH]c(=O)c(Cl)c1Cl	-5.9	·	0.4	0.5	15.0	3.4	·
CCN(CC)S(=O)(=O)c1cc(C(=O)OCC(=O)NC(=O)c2cccn2C)ccc1C	61.8*	17.6	-9.0	5.7	-4.1	-4.2	49.9*
Cc1cc(OC(C)C(=O)NCCc2c[nH]c3ccccc23)c2c(C)cc(=O)oc2c1 (configuration not stated)	-2.5	4.3	0.7	22.4	1.4	-1.9	·
Cc1ccc(C(=O)OCC(=O)NCc2cccs2)c(C)c1	31.7*	1.4	-12.2	-2.6	6.1	-18.9	25.0
CCOC(=O)Nc1nc(-c2ccccc2)c(C(=O)c2ccccc2)s1	41.0*	4.0	-1.9	10.6	9.5	9.1	41.9*
O=C(NCCCNC(=O)c1cccnc1)c1ccc(Cl)cc1	3.4	-2.3	-4.9	1.6	8.6	5.0	·
O=C(OCC(=O)c1ccc(Br)s1)c1ccc(O)cc1	66.0*	18.6	6.1	5.4	3.5	0.6	61.2*
O=C(COC(=O)/C=C/c1ccc(OC(F)F)cc1)NC1CCCCCC1	74.9*	21.1	-0.1	3.9	6.1	-0.8	69.8*
CN1C(=O)CCS(=O)(=O)C1c1ccc(Cl)c(Cl)c1 (configuration not stated)	·	·	6.8	·	·	-6.3	·
Cc1cccc(CC(=O)Nc2ccc(C(=O)N3CCCCC3)cc2)c1	5.1	4.2	-2.8	-0.5	5.5	-0.6	·
O=C(COC(=O)c1cccs1)NC1CCCC1	80.8*	12.2	0.8	-1.0	0.9	-2.0	74.3*

Bioassay records: PubChem, The Scripps Research Institute Molecular Screening Center
